Records with an inconclusive call do not appear. Calls of active or inactive are those of the source. Calls come from the whole dose curve; as a rule, active = well fitted inhibition curve with a large enough effect; inconclusive = small, poorly fitted or top-dose-only effect; inactive = no such curve, though single readings can be large or run the other way.
Biological target: Retinaldehyde dehydrogenase 3 (Homo sapiens) (UniProt P47895)
Experiment: qHTS for Inhibitors of the Aldehyde Dehydrogenase Family (ALDH1A3) Validation screen (AID 2061312); note: nearly all actives have a fitted effect of over 45% in size; for activity change, negative = inhibition: % is set by controls: 0 for no effect and ±100 for the full control effect
Conditions: ALDH1A3 enzyme inhibition qHTS validation, fluorescence; series mostly up to 84.7 µM; activity change, negative = inhibition: at the top concentration
Potency is the fitted concentration of half-maximal effect.

Row | SMILES | activity change, negative = inhibition | Potency
1 | CNC(=S)NS(=O)(=O)c1cc(CCNC(=O)c2cc(Cl)ccc2OC)ccc1OC | 29% (inactive) | 
2 | Cc1nn(C)c2c1C(c1ccc(C(F)(F)F)cc1)C(C#N)=C(N)O2 (centres undefined) |  | 6.31 µM (active)
3 | CC(C)(Oc1ccc(-c2nc3cc(Cl)ccc3s2)cc1)C(=O)O |  | 31.6 µM (active)
4 | O=[N+]([O-])c1ccc(-[n+]2nc(-c3ccccc3)nn2-c2ccc(I)cc2)cc1 |  | 17.8 µM (active)
5 | COc1ncc(Nc2ncc([C@@H](C)N3CCN(S(C)(=O)=O)CC3)cc2-c2nc(C)nc(N)n2)cc1F | 4.7% (inactive) | 
6 | CN(CCCNC(=O)c1ccc2nc3c(c(Cl)c2c1)CCCC3)Cc1ccccc1 | -7.46% (inactive) | 

Biological target: Retinal dehydrogenase 2 (Homo sapiens) (UniProt O94788)
Experiment: qHTS for Inhibitors of the Aldehyde Dehydrogenase Family (ALDH1A2) Confirmation screens (AID 2061314); note: nearly all actives have a fitted effect of over 65% in size; for activity, negative = inhibition: % is set by controls: 0 for no effect and ±100 for the full control effect
Conditions: ALDH1A2 enzyme inhibition qHTS confirmation; series mostly up to 45.9 µM; activity, negative = inhibition: at the top concentration

Row | SMILES | Potency | activity, negative = inhibition
7 | CO/N=C(/C(=O)N[C@@H]1C(=O)N2C(C(=O)O)=C(CSC(=O)c3ccco3)CS[C@H]12)c1csc(N)n1 | 28.3 µM (active) | 
8 | Cc1ccc(C(=O)Nc2noc3ccccc23)cc1 |  | -27.9% (inactive)
9 | CNC(=S)NS(=O)(=O)c1cc(CCNC(=O)c2cc(Cl)ccc2OC)ccc1OC |  | -14.1% (inactive)
10 | COc1cc(OC)c(NC(=O)c2ccc(Cc3cc4c(cc3C)C(C)(C)CCC4(C)C)o2)c(OC)c1 | 5.65 µM (active) | 
11 | CCCC/C=C\CCCCCc1cc(=O)c2ccccc2n1C | 6.97 µM (active) | 
12 | CC(=O)c1c(C)cc2cccc(O)c2c1O[C@@H]1O[C@H](CO)[C@@H](O)[C@H](O)[C@H]1O |  | -1.52% [at 25.6 µM] (inactive)
13 | CN(CCCNC(=O)c1ccc2nc3c(c(Cl)c2c1)CCCC3)Cc1ccccc1 | 7.12 µM (active) | 
14 | C/C(=C\CC/C(C)=C/CC[C@]1(C)CCc2cc(O)cc(C)c2O1)CC/C=C(\C)C(=O)O |  | -7.57% (inactive)
15 | C=C1C(=O)O[C@@H]2C3C(=C(C)[C@@H](O)[C@@H](OC(=O)/C(=C/C)COC(C)=O)[C@@H]12)C(=O)[C@H]1O[C@@]31C (some centres undefined) | 0.98 µM (active) | 

Biological target: Retinaldehyde dehydrogenase 3 (Homo sapiens) (UniProt P47895)
Experiment: qHTS for Inhibitors of the Aldehyde Dehydrogenase Family (ALDH1A3) Primary screen (AID 2061315);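 for activity change, negative = inhibition: plate controls were DMSO vehicle for no effect and reference inhibitor for full effect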
Conditions: ALDH inhibition qHTS; series mostly up to 56 µM; activity change, negative = inhibition: at the top concentration

Row | SMILES | activity change, negative = inhibition | Potency
16 | CO/N=C(/C(=O)N[C@@H]1C(=O)N2C(C(=O)O)=C(CSC(=O)c3ccco3)CS[C@H]12)c1csc(N)n1 | -18.3% (inactive) | 
17 | Cc1ccc(C(=O)Nc2noc3ccccc23)cc1 |  | 5.01 µM (active)
18 | CNC(=S)NS(=O)(=O)c1cc(CCNC(=O)c2cc(Cl)ccc2OC)ccc1OC | 18.9% (inactive) | 
19 | CC(C)(Oc1ccc(-c2nc3cc(Cl)ccc3s2)cc1)C(=O)O |  | 11.2 µM (active)
20 | COc1ncc(Nc2ncc([C@@H](C)N3CCN(S(C)(=O)=O)CC3)cc2-c2nc(C)nc(N)n2)cc1F | -9.48% (inactive) | 
21 | CCCC/C=C\CCCCCc1cc(=O)c2ccccc2n1C | -5.71% (inactive) | 
22 | CN(CCCNC(=O)c1ccc2nc3c(c(Cl)c2c1)CCCC3)Cc1ccccc1 | -5.03% (inactive) | 
23 | C/C(=C\CC/C(C)=C/CC[C@]1(C)CCc2cc(O)cc(C)c2O1)CC/C=C(\C)C(=O)O | 19.4% [at 28 µM] (inactive) | 
24 | C=C1C(=O)O[C@@H]2C3C(=C(C)[C@@H](O)[C@@H](OC(=O)/C(=C/C)COC(C)=O)[C@@H]12)C(=O)[C@H]1O[C@@]31C (some centres undefined) | 9.47% [at 28 µM] (inactive) | 
